Where “and” joins values, the source holds several entries; their conditions need not be identical. Equal entries are not always repeated.

Assay type in all cases: functional
The target in assay [1] is Solute carrier family 2, facilitated glucose transporter member 1 (Homo sapiens) (UniProt P11166). The experiment in a line: ST_JUDE_LEISH: Cytotoxicity at 2uM final concentration against transgenic Leishmania Mexicana promastigotes LmGLUT1 that are glucose transport deficient and complemented with the human glucose transporter GLUT1. Activity is measured by DNA content using SYBR green in vitro.

In assay [2] the target is Hexose transporter 1 (Plasmodium falciparum) (UniProt O97467). Description: ST_JUDE_LEISH: Cytotoxicity at 2uM final concentration against transgenic Leishmania Mexicana promastigotes LmPfHT that are glucose transport deficient and complemented with the Plasmodium falciparum hexose transporter. Activity is measured by DNA content using SYBR green in vitro.
Assay [3] concerns the target Glucose transporter (Leishmania mexicana) (UniProt O61059). The experiment in a line: ST_JUDE_LEISH: Cytotoxicity at 2uM final concentration against transgenic Leishmania Mexicana promastigotes LmGT2 that are glucose transport deficient and complemented with the L. Mexicana glucose transporter 2. Activity is measured by DNA content using SYBR green in vitro.

Chain of Solute carrier family 2, facilitated glucose transporter member 1 (Homo sapiens) (P11166 whole entry): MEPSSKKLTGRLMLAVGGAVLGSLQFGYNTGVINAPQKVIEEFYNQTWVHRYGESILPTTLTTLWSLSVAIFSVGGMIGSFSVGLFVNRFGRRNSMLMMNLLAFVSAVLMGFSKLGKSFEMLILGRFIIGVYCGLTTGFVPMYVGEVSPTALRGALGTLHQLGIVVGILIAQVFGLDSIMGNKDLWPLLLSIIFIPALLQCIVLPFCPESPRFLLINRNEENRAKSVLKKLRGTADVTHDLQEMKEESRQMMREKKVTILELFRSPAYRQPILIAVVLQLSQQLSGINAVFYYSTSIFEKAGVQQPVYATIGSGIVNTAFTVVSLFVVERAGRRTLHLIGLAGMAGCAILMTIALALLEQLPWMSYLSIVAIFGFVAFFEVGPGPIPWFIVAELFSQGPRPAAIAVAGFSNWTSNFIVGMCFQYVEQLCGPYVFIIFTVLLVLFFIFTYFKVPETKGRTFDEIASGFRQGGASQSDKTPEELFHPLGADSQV

Consider `O=S(=O)(NCCN1CCCC1)c1cccc(-c2ccc(CNC3Cc4ccccc4C3)cc2)c1`, for which the inhibition in assay [1] amounted to 30.3%; in assay [2] it was 16.9%; in assay [3], 8.14%.
Turning to `CCC(CC(NCCCCNC(=O)c1ccc(NC(=O)c2ccc(Cl)cc2)cc1)c1ccccc1)c1ccccc1OC` (centres undefined), the inhibition in assay [1] was 1.72% and 1.8%; in assay [2] it was 1.83% and 1.71%; in assay [3], 1.46% and -1.08%.
As for `COc1ccc(N2CCN(CCCCNC(=O)c3ccc(NC(=O)c4ccc(OC(F)(F)F)cc4)cc3)CC2)c(OC)c1`, the inhibition in assay [1] came out at 5.81%; in assay [2] it was 5.69%; in assay [3], 6.29%.
In the case of `COc1ccc2nccc(CCC3(O)CCC(NCc4cc5c(cc4F)SCC(=O)N5)CC3)c2c1` (centres undefined), the inhibition in assay [1] is 0.25%; in assay [2], 2.45%; in assay [3], -2.7%.
For `O=C(Nc1ccc(OC2CCN(Cc3ccsc3)C2)c(Cl)c1)c1ccc2ncccc2c1` (centres undefined), the inhibition was -0.7% in assay [1], 0.74% in assay [2] and -0.92% in assay [3].
On to `Cc1cc(N[C@@H](CC(C)C)C(=O)NCc2cccs2)nc(Nc2ccccc2)n1`, for which the inhibition in assay [1] was determined as 5.66%; in assay [2], 3.95%; in assay [3], 2.84%.
On to `Clc1cccc(Cl)c1CCNCC1CCN(CC2CCCCC2)CC1`, for which the inhibition in assay [1] was found to be 5.48%; in assay [2], 5.47%; in assay [3], 6.54%.
On the same counts, the results for `O=C(NC1CCN(CC2(c3ccc(Cl)cc3)CCCCC2)CC1)c1cc[nH]n1` are 3.86%, 2.9% and 3.61%.
With `COc1c(C2CCN(CCCCNC(=O)c3cc(-c4ccc(Cl)cc4)[nH]c3C)CC2)ccc2c1CCCC2`, the values for the inhibition in assay [1], in assay [2] and in assay [3] were 3.66%, 4.04% and 4.31%, respectively.
On the same counts, the results for `Cc1nc(C)c(-c2ccc(C(=O)c3ccc(Cl)cc3)cc2)c(O)c1Br` are 1.02%, 1.24% and 0.57%.
Turning to `Cc1cc(N[C@@H](Cc2ccccc2)C(=O)NCCc2ccccc2)nc(NCCc2cccs2)n1`, the inhibition in assay [1] came out at 3.32%; in assay [2], 0.76%; in assay [3] it was 1.55%.
Turning to `CC(C)(C)OC(=O)n1cc(C2CCN(CCCC34CCCc5cccc(c53)NC4=O)CC2)c2ccncc21` (centres undefined), the inhibition in assay [1] is -0.89%; in assay [2] it was -0.01%; in assay [3] it was 9.45%.
Regarding `O=C(/C=C/c1ccc(Cl)c(Cl)c1)NCCCCCN1CCC(NC(=O)c2ccc(F)cc2)CC1`, the inhibition in assay [1] was found to be 6.17%; in assay [2], 3.16%; in assay [3], 5.01%.
Take `COc1ccc(NS(=O)(=O)c2ccc(Oc3nc(C)nc4sc5c(c34)CCCC5)cc2)cc1`: the inhibition in assay [1] came out at 3.13%; in assay [2], 3.7%; in assay [3], 2.29%.
Take `CC(C)C[C@H](NC(=O)c1cc(-c2ccc(F)cc2)no1)C(=O)O.CC(C)C[C@H](NC(=O)c1conc1-c1ccc(F)cc1)C(=O)O`: the inhibition in assay [1] worked out at 1.19%; in assay [2] it was 2.32%; in assay [3], 2.96%.
For `COc1cc(C=CC(=O)N2CCN(Cc3cccc(C)c3)CC2)ccc1OCc1c(C)noc1C`, the inhibition in assay [1] was 8.31%; in assay [2], 6.88%; in assay [3], 6.13%.
For the compound `CS(=O)(=O)NCCCNCc1cccc(-c2cccc(-c3nc4cc(C(F)(F)F)ccc4[nH]3)c2)c1`, the inhibition in assay [1] was -0.01%; in assay [2], -4.31%; in assay [3], -1.5%.
With `CCc1c(CCNCCCCCNCCc2ccc(OC)c(OC)c2CC)ccc(OC)c1OC`, the inhibition in assay [1] was 3.35%; in assay [2], 5.75%; in assay [3], 4.72%.
Take `O=C(c1ccc2ccccc2n1)N1CCCc2cc(Br)ccc21`: the values for the inhibition in assay [1], in assay [2] and in assay [3] were 8.95%, 1.96% and 0.16%, respectively.
`CNc1ccc(CNCc2ccc(-c3ccc(-c4nc5cccc(C)c5[nH]4)cc3)cc2)cc1`: the inhibition was found to be 18.3% in assay [1], 15.5% in assay [2] and 7.71% in assay [3].
On to `c1ccn2c(Sc3ncnc4sccc34)ncc2c1`, for which the inhibition in assay [1] was -0.89%; in assay [2] it was -1.87%; in assay [3], -1.33%.
As for `CC(C)N(Cc1cnc(N)c(C#N)n1)c1ccc(Cl)c(Cl)c1`, the inhibition is 3.62% in assay [1], 2.68% in assay [2] and 2.67% in assay [3].
Turning to `CCc1c(C(=O)NC2CCC(N3CCC(c4ccccc4OC)CC3)CC2)[nH]c2ccc(Br)cc12` (centres undefined), the results for the inhibition in assay [1], in assay [2] and in assay [3] were 0.33%, -0.12% and -0.91%, respectively.
The matching figures for `O=C(NC1CC1)c1cnc(N2CCN(Cc3ccc(Cl)cc3)CC2)c(Cl)c1`: 5.43%, 1.16% and -5.97%.
Take `CC(C)CCN1CCCN(Cc2ccc(C(=O)NCc3ccc(Cl)cc3)cc2)CC1`: the inhibition in assay [1] is 2.09%; in assay [2], 0.59%; in assay [3], -0.7%.
The matching figures for `NS(=O)(=O)c1cncc(-c2ccc3nccc(-c4cn[nH]c4)c3n2)c1`: 6.71%, 7.77% and 6.63%.
For `OCc1ccc(-c2cncc(Nc3ccc(F)c(Cl)c3)c2)cc1`, the results for the inhibition in assay [1], in assay [2] and in assay [3] were 3.7%, 4.21% and 1.04%, respectively.
Take `COc1ccc(Nc2c3ccc(Cl)cc3nc3ccc(OC)cc23)cc1`: the figures for the inhibition in assay [1], in assay [2] and in assay [3] were 2.45%, 4.25% and 0.01%, respectively.
Regarding `CCNC(=O)Nc1cccc(-c2cccc(-c3nc4cccc(C)c4[nH]3)c2)c1`, the inhibition in assay [1] worked out at 4.32%; in assay [2], 2.2%; in assay [3], 3.06%.
On the same counts, the results for `COc1cc(Nc2ncc3c(C)nc(-c4cccc(Nc5ccc(CN6CCS(=O)(=O)CC6)cc5)c4)n3n2)cc(OC)c1OC` are 14%, 5.79% and 3.49%.
On the same counts, the results for `COc1ccc(CNc2nc(NCc3ccc(C(F)(F)F)cc3)c3cc(OC)c(OC)cc3n2)cc1OC` are 20.1%, 19.9% and 14.3%.
As for `COc1ccc(-c2cc(-c3nc4cc(CN)ccc4[nH]3)c(=O)n(C)c2)cc1OC`, the inhibition in assay [1] is 0.63%; in assay [2] it was 0.83%; in assay [3], -0.74%.
On to `OCC(CO)(CO)NCc1ccc2c3c(cccc13)-c1ccccc1-2`, for which the inhibition in assay [1] amounted to 12.1%; in assay [2], 14.8%; in assay [3], 8.44%.

As usually defined, the inhibition is the change of the read-out against control, counted positive when it falls.
